Measured values taken from PubChem BioAssay (EPA / NIEHS).
Several values for one entry are separate records, joined by “and”; a condition that tells them apart may be missing. Equal values may be shown once. Activity calls are given as the source filed them. Rule for the calls: active = hit-call score of the fitted dose curve at least 0.9, where 1 is the maximum; inactive = score below 0.9.

test: BSK_3C_TissueFactor: BioMAP Diversity Plus: 3C Assay for Tissue Factor Biomarker Activity (AID 2282997); settings: BioMAP 3C HUVEC, tissue factor biomarker readout; actives raise or lower the signal
Procedure: BSK_3C is a cell-based, multiplexed-readout assay that uses umbilical vein endothelium, a human vascular primary cell, with measurements taken at 24 hours after chemical dosing in a 96-well plate.BSK_3C_TissueFactor is an assay component measured in the BSK_3C assay. It measures Tissue Factor antibody related to regulation of gene expression using ELISA technology.Data from the assay component BSK_3C_TissueFactor was analyzed into 1 assay endpoint. This assay endpoint, BSK_3C_TissueFactor, was analyzed with bidirectional fitting relative to DMSO as the negative control and baseline of activity. Using a type of binding reporter, gain or loss-of-signal activity can be used to understand changes in the signaling as they relate to the gene F3. Furthermore, this assay endpoint can be referred to as a primary readout, because this assay has produced multiple assay endpoints where this one serves a signaling function. To generalize the intended target to other relatable targets, this assay endpoint is annotated to the cytokine intended target family, where the subfamily is coagulation factor.
The levels of cell surface (or secreted, indicated by the prefix "s") biomarker endpoints were measured by ELISA. Overt cytotoxicity to cells in confluent adherent cultures (all systems other than the BT system) was assessed by measuring total protein levels using sulforhodamine B (SRB) staining in parallel cultures at the time of biomarker measurements, indicated as SRB endpoints. For proliferation assays for adherent cell types, individual cell types are cultured at sub-confluence and relative cell numbers quantified by SRB staining at time points optimized for each system (48 h: 3C and CASM3C systems; 72 h: BT and HDF3CGF systems; 96 h: SAg system). SRB was performed by staining cells with 0.1% SRB after fixation with 10% TCA and reading wells at 560 nm.Viability and proliferation of PBMC (T cells) was quantified by Alamar Blue reduction for the SAg and BT systems. For PBMC viability (referred to as PBMC Cytotoxicity within the assay endpoint names), cells were plated (75,000/well in a 96-well plate) and then chemical samples added for 1 h before addition of activators, SEB and TSST-1 (20 ng/mL final concentration each). Cells were incubated for 90 h. Then, Alamar Blue (20 uL/well) (Invitrogen, Cat DAL1100) was added for 6 h, and the plates were read with a fluorescence microplate reader at 546/580 nm (excitation/emission). For PBMC proliferation, cells were plated and activated as above but incubated for only 16 h prior to addition of Alamar Blue. Plates were read after 6 h.

Row | Compound | AC50 | outcome
1 | NC(=NCCCCCCN=C(N)/N=C(\N)Nc1ccc(Cl)cc1)/N=C(\N)Nc1ccc(Cl)cc1 | 4.88 µM (active) | –
2 | COc1cccc(O)c1 | – | inactive
3 | CCCCC(CC)C(=O)OCCOCCOCCOCCOC(=O)C(CC)CCCC (stereo not given) | – | inactive
4 | O=C(NCc1ncc(C(F)(F)F)cc1Cl)c1c(Cl)cccc1Cl | – | inactive
5 | OCC(CO)(CBr)CBr | – | inactive
6 | CCCCC(CC)C(=O)O (stereo not given) | – | inactive
7 | Cc1[nH]nc2c1N=C(c1ccccc1Cl)c1cc([N+](=O)[O-])ccc1N2 | 3.97 µM (active) | –
8 | Oc1cc2ccccc2cc1O | – | inactive
9 | O=S(=O)(O)C(F)(F)C(F)(F)C(F)(F)C(F)(F)C(F)(F)C(F)(F)C(F)(F)C(F)(F)C(F)(F)C(F)(F)F | – | inactive
10 | N=C(N)c1ccc(OCCCCCOc2ccc(C(=N)N)cc2)cc1 | – | inactive
11 | Cc1cccc2c1ccc1ccccc12 | 0.0495 µM (active) | –
12 | O=C(CC(=O)C(F)(F)C(F)(F)C(F)(F)F)c1cccs1 | 29.2 µM (active) and 35.5 µM (active) | –
13 | O=C1OC2(c3ccccc31)c1cc(I)c(O)c(I)c1Oc1c2cc(I)c(O)c1I | 12 µM (active) | –
14 | Clc1ccc(Nc2nnc(Cc3ccncc3)c3ccccc23)cc1 | – | inactive
15 | CCCCCCCCCCCCCCC | – | inactive
16 | O=P(O)(O)CCC(F)(F)C(F)(F)C(F)(F)C(F)(F)C(F)(F)C(F)(F)F | – | inactive
17 | O=C1c2ccc(O)c(O)c2C(=O)c2c(O)ccc(O)c21 | – | inactive
18 | CC1=NN(c2ccccc2)C(=O)C1 | 4.46 µM (active) | –
19 | O=C(O)CCC(F)(F)C(F)(F)C(F)(F)C(F)(F)C(F)(F)F | – | inactive
20 | O=P(O)(O)CCC(F)(F)C(F)(F)C(F)(F)C(F)(F)C(F)(F)C(F)(F)C(F)(F)C(F)(F)F | – | inactive

Row | Compound | AC50 | outcome
21 | COc1cc(OC)nc(NC(=O)NS(=O)(=O)Nc2ccccc2C(=O)N(C)C)n1 | – | inactive
22 | COC1=CC(=O)C[C@@H](C)[C@]12Oc1c(Cl)c(OC)cc(OC)c1C2=O | – | inactive
23 | C=CC(C)(CCC=C(C)C)OC(C)=O (stereo not given) | 27.8 µM (active) | –
24 | Oc1ccc(Cc2ccccc2O)cc1 | – | inactive
25 | CCCCC=O | – | inactive
26 | O=C(NO)c1ccccc1 | – | inactive
27 | O=C(c1ccccc1)c1ccccc1 | – | inactive
28 | CCCCc1oc2ccccc2c1C(=O)c1cc(I)c(OCCN(CC)CC)c(I)c1 | 10.2 µM (active) | –
29 | C=CC(=C)CC/C=C(\C)CCC=C(C)C | – | inactive
30 | O=C(O)CCC(F)(F)C(F)(F)C(F)(F)C(F)(F)C(F)(F)C(F)(F)F | – | inactive
31 | CC(C)(C)c1ccc(O)c(O)c1 | 3.97 µM (active) | –
32 | CCCCCCCCCCCCCCCCCC[N+](C)(C)Cc1ccccc1 | 1.17 µM (active) | –
33 | CC[N+](CC)(CC)Cc1ccccc1 | – | inactive
34 | OCC(F)(F)C(F)(F)C(F)(F)C(F)(F)C(F)(F)C(F)(F)C(F)(F)C(F)(F)C(F)(F)C(F)(F)C(F)(F)F | – | inactive
35 | Cc1ccc(N=Nc2c(O)ccc3ccccc23)c(C)c1 | 1.97 µM (active) | –
36 | COCN(COC)c1nc(N(COC)COC)nc(N(COC)COC)n1 | – | inactive
37 | CN(Cc1cnc2nc(N)nc(N)c2n1)c1ccc(C(=O)N[C@@H](CCC(=O)O)C(=O)O)cc1 | – | inactive
38 | CCCCCc1ccc(O)cc1 | 12 µM (active) | –
39 | C[C@]12CC[C@@H]3c4ccc(O)cc4CC[C@H]3[C@@H]1C[C@@H](O)[C@@H]2O | – | inactive
40 | O=C1NS(=O)(=O)c2ccccc21 | – | inactive
